Inconclusive results are not listed. A call without a number means that no potency is given here. The source made the active and inactive calls. Calls follow the shape of the dose curve; as a rule, active = well fitted cell-killing curve with a large enough effect; inconclusive = small, poorly fitted or top-dose-only effect; inactive = flat fitted curve, though single readings scatter.
assay: Cell Viability - LYMP2-013 (AID 970); conditions: LYMP2-013 lymphoblastoid cells viability; series mostly up to 92.2 µM;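 also: cells exposed to compound for 24 h at 37 °C; nearly all actives have a fitted effect of over 55% in size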
Text: NIH Chemical Genomics Center [NCGC]
NIH Molecular Libraries Screening Centers Network [MLSCN]
National Institutes of Environmental Health Sciences [NIEHS]
National Toxicology Program [NTP]
We have developed a 1536-well cell-based assay for quantitative high throughput screening (qHTS) against a number of cell lines to determine in vitro cytotoxicity of small molecules. This particular assay uses a human lymphoblastoid cell line (LYMP2-013) purchased from Coriell Institute for Medical Research.
NCGC Assay Protocol Summary:
The CellTiter-Glo luminescent cell viability assay (Promega) is a homogeneous method to measure the number of viable cells in culture. The end point readout of this assay is based on quantitation of intracellular ATP, an indicator of metabolic activity, using the luciferase reaction. Luciferase catalyzes the oxidation of beetle Luciferin to oxyluciferin and light in the presence of ATP. The luminescent signal is proportional to amount of ATP present.
Using the CellTiter-Glo luminescent cell viability assay, the amount of cellular ATP was measured in the lymphoblastoid cell line with complete culture medium following compound treatment for 24 hours. The assay was performed in opaque white Kalypsys 1536-well plates. In the screen, tetraoctylammonium bromide was used as positive control. Library compounds were measured for their ability to cause acute toxicity in the cell line, as reflected by a decrease in intracellular ATP levels, in a concentration-dependent manner. […] AC50 values were determined from concentration-response data modeled with the standard Hill equation.
qHTS protocol for CellTiter Glo lymphoblastoid cellular assay
[Step] [Parameter] [Value] [Description]
1. Reagent; 5 uL; 2500 lymphoblastoid cells/well
2. Time; 5 hr; 37 C incubation
4. Controls; 23 nL; Tetraoctylammonium bromide 6.4pM to 92 uM
5. Time; 24 hr; 37 C incubation
6. Reagent; 5 uL; CellTiter Glo reagent
7. Time; 30 min; Room Temperature
8. Detection; Luminescence; Viewlux plate reader
Keywords: cell viability, cytotoxicity, lymphoblastoid cell line, luminescence, NTPHTS, NTPHTS_NCGC, NIEHS, DSSTox, MLSMR, MLSCN, NIH Roadmap, qHTS, NCGC
Potency is read from the fitted curve at half-maximal effect.

Row | Compound | Potency
1 | CCC(C)=O | inactive
2 | CC=O | inactive
3 | CO[Si](CCCNCCC[Si](OC)(OC)OC)(OC)OC | inactive
4 | CCCC(Cl)CCCC(Cl)CCC(Cl)CCC(Cl)CCC(Cl)CCCC(Cl)CCC (stereo not given) | inactive
5 | CCC(C)(C)C | inactive
6 | Cc1cscn1 | inactive
7 | CC(=C/C=C/C(C)=C/C=C/C=C(C)/C=C/C=C(C)/C=C/C(=O)O)/C=C/C(=O)O | inactive
8 | OC(CCl)CCl | inactive
9 | Cc1ccc(C#N)cc1 | inactive
10 | O=Nc1ccc(NO)cc1 | 50.1 µM (active)
11 | CCOc1cc(OCC)c(C(C)=O)cc1OCC | inactive
12 | CC(C)Cc1nccs1 | inactive
13 | CC(C)(O)CCC(C)(C)O | inactive
14 | CCC(O)C(C)(C)C (stereo not given) | inactive
15 | CC(C)(c1cc(Br)c(OCC(Br)CBr)c(Br)c1)c1cc(Br)c(OCC(Br)CBr)c(Br)c1 (stereo not given) | inactive
16 | Cc1ccc(C)o1 | inactive
17 | C(=C/c1ccccc1)/c1ccccc1 | inactive
18 | CCOCCOCC | inactive
19 | CC#N | inactive
20 | Cc1ccccc1C=O | inactive

Row | Compound | Potency
21 | CC(C)(O)C(=O)O | inactive
22 | O=C(O)c1ccc(Cl)c(Cl)c1 | inactive
23 | Cc1cccc2ccccc12 | inactive
24 | C=C(C)C(=O)OC | inactive
25 | O=[N+]([O-])c1c(Cl)cc(Cl)cc1Cl | inactive
26 | c1ccsc1 | inactive
27 | O=[N+]([O-])c1ccc(Cl)cc1Cl | inactive
28 | O=c1[nH][nH]c(=O)c2cc([N+](=O)[O-])ccc12 | inactive
29 | Cc1cc([N+](=O)[O-])ccc1N | inactive
30 | O=Cc1ccccc1Cl | inactive
31 | ClCCl | inactive
32 | CCOC(=O)OCC | inactive
33 | CC(=O)Nc1ccccc1C | inactive
34 | O=C(O)c1ccc(CO)o1 | inactive
35 | O=C(O)c1ccccc1C(=O)O | inactive
36 | Nc1cc(Cl)c(N)c(Cl)c1 | inactive
37 | O=C(O)c1cccc(Cl)c1Cl | inactive
38 | CC(=O)OCc1ccco1 | inactive
39 | CCOC(=O)C(C)C(C)=O (stereo not given) | inactive
40 | CC(N)CN (stereo not given) | inactive

Reference: PubChem BioAssay (NCATS)
